{"source": "paper PMC12723454", "binders": {"B1": {"name": "HHH_b1_08438_000000177_dldesign_0_cycle1_af2pred_0001 (protein)", "chain": "GGSGGSAEEEVEKLIEEAKNNPDKEKAEELLSRALKLADAAGNVDLRSKTMNALFDVLGGSGGSG"}, "B2": {"name": "HHH_b1_01197_000000280_dldesign_0_cycle1_af2pred_0001 (protein)", "chain": "GGSGGSGKSSEIDKLLNEVLKLGKEEEYLKIMSLKMDYLETGDEEIFKEAKELAKKVIGGSGGSG"}, "B3": {"name": "HHH_b2_07220_000000120_dldesign_0_cycle1_af2pred_0001 (protein)", "chain": "SGGSEESKKLVEETIKKAKKLVEEGNPLEAKILLRKTLLDLSELGDDEGFSKLSKFLDEIEGGSG"}, "B4": {"name": "HHH_b1_00135_000000286_dldesign_0_cycle1_af2pred_0001 (protein)", "chain": "SGGSLAVETAKEYLEMVKSYAEEGDKEEAQFFADIIKLLAESENNPELKKIYEEAKKIVEEGGSG"}, "B5": {"name": "HHH_b1_08653_000000138_dldesign_0_cycle1_af2pred_0001 (protein)", "chain": "GSGGSGASLAAEDILRAMRQFARAGKPEAVRDLAKKGIKIMTEAGRPDEAKRIEEELARLGGSGG"}, "B6": {"name": "HHH_b1_02099_000000008_dldesign_0_cycle1_af2pred_0001 (protein)", "chain": "SGGSMEELDECARLLNELAHAIEEGNKEKFEELYKKARELIEKLGDEALLKALDELEEAFYGGSG"}, "B7": {"name": "ac710d00df0a15e663fb636f306744b3_0001_1_000000013_dldesign_0_cycle1_af2pred_0001 (protein)", "chain": "GIRERAREMAKKHGVSDEELQPVIDLVEKMRAEGKSIEEIARELGEKLAETGNKAYACVLEALAE"}}, "note": "Not all results are given here. The true hit rate is not given. Values without a mark were called inactive."}
{"biological_target": "Flpp3", "assay": "yeast display titration", "units": {"apparent Kd": "µM"}}
{"binder": "B1", "apparent Kd": "> 11.6"}
{"binder": "B2", "apparent Kd": "> 5.39"}
{"binder": "B3", "apparent Kd": "> 4.46"}
{"binder": "B4", "apparent Kd": "> 7.9"}
{"binder": "B5", "apparent Kd": "> 134"}
{"binder": "B6", "apparent Kd": "> 0.105"}
{"binder": "B7", "apparent Kd": "> 0.105"}
